Data on four compounds can be found in PubChem BioAssay.

The nature of experiment [1]: rapamycin-like changes in RPL19A-GFP expression – cell-based, S. cerevisiae, multiplex flow cytometry, primary screen (AID 1862; in the data active = percent of DMSO control GFP below about 86%;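 note: lower values mimic rapamycin by blocking the RPL19A rise seen in DMSO cells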). Conditions: S. cerevisiae RPL19A-GFP strain, flow cytometry fluorescence, 3 h; at 10 µM; stronger effect = lower value. (Flow cytometry measures light scatter and fluorescence of single cells or particles in a stream.)
The nature of experiment [2]: TOR pathway GLN3 branch reporter MEP2-GFP changes – S. cerevisiae, multiplex flow cytometry, primary screen (AID 1867;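 active = GFP response, as percent of the DMSO control, above the screen-wide mean plus 3 SD, about 139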;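 note: median GFP channel fluorescence of barcode-gated MEP2-GFP cells measured by flow cytometry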). Conditions: S. cerevisiae MEP2-GFP strain, 3 h, at 10 µM, stronger effect = higher value.
A short description of experiment [3]: TOR pathway RTG branch CIT2 reporter changes – S. cerevisiae, GFP fusion, multiplex flow cytometry, primary screen (AID 1870;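 active = percent response above a set limit, the screen-wide mean plus 3 SD, cut at about 130% in these data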;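 note: barcoded CIT2-GFP strain pooled with four other GFP strains with rapamycin as positive control; median GFP fluorescence per well over plate mean of DMSO wells so 100% = DMSO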). Conditions: S. cerevisiae CIT2-GFP expression, 3 h, at 10 µM, stronger effect = higher value.
The nature of experiment [4]: TOR pathway LAP4-GFP level changes – S. cerevisiae, multiplex flow cytometry, primary screen (AID 1873;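 active = GFP signal, as percent of the solvent control, above the screen mean plus 3 SD, about 149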). The settings on record: S. cerevisiae LAP4-GFP expression, 3 h, at 10 µM, stronger effect = higher value.
A short description of experiment [5]: yeast AGP1-GFP level changes, GLN3 branch – cell-based, multiplex flow cytometry, S. cerevisiae, primary screen (AID 1887;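 active = GFP signal above the screen-wide mean plus 3 SD, that is over about 124.5% of the solvent control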;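 note: AGP1-GFP fusion strain of S. cerevisiae within a five-strain barcoded multiplex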). The settings on record: 3 h, at 10 µM, stronger effect = higher value.
Experiment [6] is described as follows: reduced mouse 2C T cell binding to pMHC/ICAM-1 vesicles – MLPCN validation set, flow cytometry, LFA-1/ICAM-1 modulator project, pilot screen (AID 2523;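 active = response below a set limit, under 55% cells CD8-positive and vesicle-bound, and CD8 cells' 90th-percentile brightness under 279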;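 for vesicle binding response: mean PE anti-B7-1 fluorescence of CD8+ cells relative to row control; 100% = QL9-loaded vesicles with DMSO vehicle in the same plate row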). The settings on record: 2C mouse CD8+ T cells, at 7 µM, stronger effect = lower value; double positive events: measured here: CD8+/vesicle+ event percentage.
Experiment [7] has as its target Integrin beta-1 (Homo sapiens) + Integrin alpha-4 (Homo sapiens) (UniProt P13612+P05556). Put plainly: alpha4beta1 integrin LIBS antibody binding reduction – U937 cells, HUTS-21 mAb, flow cytometry, validation set, VLA-4 allosteric modulator project, pilot screen (AID 2674;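 active = inhibition above 50%, about 3 SD of the validation set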;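 note: antibody binding induced by the VLA-4 ligand LDV present at three times its Kd; 0% = LDV ligand with antibody and no compound and 100% = antibody without LDV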). Conditions: HUTS-21 LIBS mAb binding, at 6.7 µM, stronger effect = higher value.
Experiment [8] can be described thus: calorie-restriction mimetic ROS inhibitors, yeast – validation compound set, pilot screen (AID 2706;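 active = superoxide response below 65% of plate, a cut near 3 SD across the whole screen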;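 note: yeast exposed to compound for one week at 30 degrees C before staining; 100% = mean of all compound wells on the same plate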). Conditions: S. cerevisiae aging, superoxide DHE fluorescence; at 10 µM; stronger effect = lower value.
The target of experiment [9] is Beta-adrenergic receptor kinase 1 (Homo sapiens) (UniProt P25098). Put plainly: GRK2 binders displacing RNA aptamer, biochemical, validation, human GRK2, bead flow cytometry (AID 488806;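 active = aptamer binding inhibition above 30%, about 3 SD of noise from non-fluorescent compounds; inactive = inhibition at or below 30%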). Conditions: bead-bound GRK2, FAM-aptamer displacement, at 10 µM, stronger effect = higher value.
Experiment [10] has as its target Beta-2 adrenergic receptor (Homo sapiens) (UniProt P07550). As to the kind of experiment: agonist-induced loss of surface beta2AR – cell-based, FAP fluorogen, flow cytometry, validation set, pilot screen (AID 504459;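 active = percent response above 42, roughly 3 SD of non-fluorescent test compounds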;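 note: agonist-driven loss of surface beta2AR via internalization measured by FAP dye flow cytometry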). The settings on record: Am2.2-beta2AR cells, at 10 µM, stronger effect = higher value.
For experiment [11], the target named is AP-2 complex subunit beta (Homo sapiens) (UniProt P63010). As to the kind of experiment: beta-arrestin/AP2 interaction blockers – biochemical, validation set, GST-AP2 beads, flow cytometry, pilot screen (AID 504541;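 active = inhibition above 54%, about 3 SD of non-fluorescent compounds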;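 note: AP2 carries R879A mutation and is captured from E. coli lysate; bead-bound FITC arrestin peptide fluorescence measuring arrestin peptide binding to AP2; 0% = DMSO wells and 100% = excess unlabeled arrestin peptide control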). Conditions: FITC arrestin peptide, at 10 µM, stronger effect = higher value.
Experiment [12] in a line: cytosolic pH regulators acting via V-ATPase – S. cerevisiae, pHLuorin, HTS validation (AID 504600; in the data active = response above about 15%;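 note: plate controls were DMSO for no effect and reference compound for full effect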). Conditions: V-ATPase proton transport, at 10 µM, stronger effect = higher value.
Experiment [13] concerns anti-desmoglein-3 scFv antibody binding to human DSG3. Put plainly: blockers of pathogenic pemphigus antibody–desmoglein-3 binding – biochemical, validation compound set, bead-based, flow cytometry, pilot screen (AID 588368;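 active = binding below the plate cutoff, the plate median minus 3 SD, with a reading above zero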;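 note: signal is the median channel fluorescence of bead-bound GFP antibody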). The settings on record: Protein G beads, DSG3-Fc, scFv-GFP binding, at 10 µM, stronger effect = lower value.
Experiment [14] is described as follows: Nile Red efflux blockade in pump-expressing yeast – validation compound set, multiplex, phenotypic, pilot screen (AID 588506;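 active = efflux inhibition above 0.42, the validation set average plus 4 SD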;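 note: Nile Red retained in cells so higher fluorescence means more efflux inhibition; 0 = negative control wells and 1 = enniatin B 25 µM full block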). The settings on record: S. cerevisiae pump-expressing triplex, Nile Red efflux flow cytometry; at 10 µM; stronger effect = higher value.
Experiment [15] concerns the target ATP-binding cassette sub-family B member 6 (Homo sapiens) (UniProt Q9NP58). As to the kind of experiment: blockers of ABCB6-driven porphyrin uptake – K562-ABCB6 cells, flow cytometry, validation set, pilot screen (AID 588550;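 active = inhibition above the screen-wide mean plus 3 SD, about 51%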;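 note: 0% = DMSO wells and 100% = benzethonium chloride 70 µM positive control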). The settings on record: K562-ABCB6 porphyrin accumulation, 1 h, at 10 µM, stronger effect = higher value.
Experiment [16] in a line: AML differentiation inducers, ER-HoxA9 marrow cells – cell-based, GFP/MAC1 double positive, flow cytometry, validation set, primary screen (AID 588685;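 active = differentiation response of at least 50%, scaled between solvent and reference control, from cells with both markers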;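 note: compound exposure lasts four days before antibody staining and flow analysis; 0% = DMSO wells and 100% = 5 µM fulvestrant positive control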). Conditions: stronger effect = higher value.
The subject of experiment [17] is Botulinum neurotoxin type F light chain protease (Clostridium botulinum). As to the kind of experiment: Clostridium botulinum type F light chain protease inhibitors, microsphere substrate cleavage, validation (AID 588459). Conditions: multiplex microsphere protease substrate cleavage assay, flow cytometry; at 10 µM; stronger effect = higher value.
In experiment [18] the target is Botulinum neurotoxin type A (Clostridium botulinum) (UniProt P0DPI0). Put plainly: BoNT/A light chain protease inhibitors, biochemical, multiplex microsphere flow cytometry, validation set (AID 588460). Conditions: at 10 µM, stronger effect = higher value.
In experiment [19] the target is Lethal factor (Bacillus anthracis) (UniProt P15917). As to the kind of experiment: Bacillus anthracis lethal factor inhibition, microsphere flow cytometry protease assay, validation at 10 µM (AID 588461). The settings on record: multiplex microsphere protease cleavage assay, stronger effect = higher value.

Inconclusive results are not listed. The source made the active and inactive calls. Unless noted, the rule behind the calls is not given here.

Chain of Integrin beta-1 (Homo sapiens) + Integrin alpha-4 (Homo sapiens) (P05556 whole entry, looked up): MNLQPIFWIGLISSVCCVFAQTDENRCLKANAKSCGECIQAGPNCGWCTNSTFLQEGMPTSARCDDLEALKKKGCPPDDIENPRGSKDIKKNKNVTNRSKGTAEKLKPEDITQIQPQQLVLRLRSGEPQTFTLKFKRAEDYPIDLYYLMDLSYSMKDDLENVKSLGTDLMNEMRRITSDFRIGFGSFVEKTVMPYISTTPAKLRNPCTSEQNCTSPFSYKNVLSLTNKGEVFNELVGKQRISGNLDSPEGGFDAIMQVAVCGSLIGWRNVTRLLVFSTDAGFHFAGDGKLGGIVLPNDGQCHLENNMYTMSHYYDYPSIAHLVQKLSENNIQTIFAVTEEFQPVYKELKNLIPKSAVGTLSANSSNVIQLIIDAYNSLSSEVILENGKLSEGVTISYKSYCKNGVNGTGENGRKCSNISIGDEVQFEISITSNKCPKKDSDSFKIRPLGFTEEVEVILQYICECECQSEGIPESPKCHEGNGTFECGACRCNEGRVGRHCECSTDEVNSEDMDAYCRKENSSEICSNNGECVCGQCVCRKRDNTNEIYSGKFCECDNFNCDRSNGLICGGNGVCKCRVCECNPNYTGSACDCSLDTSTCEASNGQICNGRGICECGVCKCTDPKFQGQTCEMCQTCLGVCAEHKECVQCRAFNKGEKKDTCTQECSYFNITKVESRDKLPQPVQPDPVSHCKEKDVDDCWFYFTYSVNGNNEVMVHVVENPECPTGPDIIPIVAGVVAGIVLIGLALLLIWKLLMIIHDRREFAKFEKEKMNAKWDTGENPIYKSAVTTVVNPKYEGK
Chain of Integrin beta-1 (Homo sapiens) + Integrin alpha-4 (Homo sapiens) (P13612 whole entry, looked up): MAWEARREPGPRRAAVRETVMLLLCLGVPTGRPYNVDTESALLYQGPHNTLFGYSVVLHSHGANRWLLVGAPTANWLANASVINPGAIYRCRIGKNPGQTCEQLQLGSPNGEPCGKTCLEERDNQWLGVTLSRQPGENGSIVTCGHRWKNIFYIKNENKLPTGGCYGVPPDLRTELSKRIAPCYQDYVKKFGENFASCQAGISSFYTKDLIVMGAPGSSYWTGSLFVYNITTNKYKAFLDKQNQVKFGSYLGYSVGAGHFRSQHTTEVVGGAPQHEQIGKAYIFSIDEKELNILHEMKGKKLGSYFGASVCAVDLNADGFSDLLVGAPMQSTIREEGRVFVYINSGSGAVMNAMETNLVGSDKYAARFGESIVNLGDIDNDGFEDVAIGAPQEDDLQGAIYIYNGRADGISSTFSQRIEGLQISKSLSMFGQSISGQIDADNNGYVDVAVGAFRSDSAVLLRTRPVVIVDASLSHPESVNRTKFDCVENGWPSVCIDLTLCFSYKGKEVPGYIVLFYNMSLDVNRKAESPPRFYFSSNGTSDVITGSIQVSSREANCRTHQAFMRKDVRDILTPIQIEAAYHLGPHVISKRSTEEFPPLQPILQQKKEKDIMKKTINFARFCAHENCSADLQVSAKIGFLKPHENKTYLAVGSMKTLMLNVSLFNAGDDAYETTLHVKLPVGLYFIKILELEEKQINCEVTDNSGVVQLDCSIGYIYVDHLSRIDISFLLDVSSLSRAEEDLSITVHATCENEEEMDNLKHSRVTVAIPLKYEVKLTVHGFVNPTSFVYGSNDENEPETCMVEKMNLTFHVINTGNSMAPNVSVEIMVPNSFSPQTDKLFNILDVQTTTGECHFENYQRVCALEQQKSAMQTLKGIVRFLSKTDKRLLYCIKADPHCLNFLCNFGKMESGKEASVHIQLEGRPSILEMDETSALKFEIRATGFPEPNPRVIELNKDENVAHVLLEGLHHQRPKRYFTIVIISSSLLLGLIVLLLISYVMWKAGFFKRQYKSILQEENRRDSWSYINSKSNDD
Chain of Beta-2 adrenergic receptor (Homo sapiens) (P07550 whole entry, looked up): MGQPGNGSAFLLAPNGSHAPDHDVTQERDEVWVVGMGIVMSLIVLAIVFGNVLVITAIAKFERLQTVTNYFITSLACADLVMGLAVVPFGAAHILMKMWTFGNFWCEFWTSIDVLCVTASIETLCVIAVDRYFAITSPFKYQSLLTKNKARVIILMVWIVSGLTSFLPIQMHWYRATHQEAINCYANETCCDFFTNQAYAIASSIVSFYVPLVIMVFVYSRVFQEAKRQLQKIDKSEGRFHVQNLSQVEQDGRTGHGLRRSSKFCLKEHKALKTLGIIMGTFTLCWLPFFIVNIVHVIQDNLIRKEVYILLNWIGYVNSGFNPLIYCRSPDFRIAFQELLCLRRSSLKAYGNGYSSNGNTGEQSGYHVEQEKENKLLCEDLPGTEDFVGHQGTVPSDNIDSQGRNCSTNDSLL
Chain of Lethal factor (Bacillus anthracis) (P15917 whole entry, looked up): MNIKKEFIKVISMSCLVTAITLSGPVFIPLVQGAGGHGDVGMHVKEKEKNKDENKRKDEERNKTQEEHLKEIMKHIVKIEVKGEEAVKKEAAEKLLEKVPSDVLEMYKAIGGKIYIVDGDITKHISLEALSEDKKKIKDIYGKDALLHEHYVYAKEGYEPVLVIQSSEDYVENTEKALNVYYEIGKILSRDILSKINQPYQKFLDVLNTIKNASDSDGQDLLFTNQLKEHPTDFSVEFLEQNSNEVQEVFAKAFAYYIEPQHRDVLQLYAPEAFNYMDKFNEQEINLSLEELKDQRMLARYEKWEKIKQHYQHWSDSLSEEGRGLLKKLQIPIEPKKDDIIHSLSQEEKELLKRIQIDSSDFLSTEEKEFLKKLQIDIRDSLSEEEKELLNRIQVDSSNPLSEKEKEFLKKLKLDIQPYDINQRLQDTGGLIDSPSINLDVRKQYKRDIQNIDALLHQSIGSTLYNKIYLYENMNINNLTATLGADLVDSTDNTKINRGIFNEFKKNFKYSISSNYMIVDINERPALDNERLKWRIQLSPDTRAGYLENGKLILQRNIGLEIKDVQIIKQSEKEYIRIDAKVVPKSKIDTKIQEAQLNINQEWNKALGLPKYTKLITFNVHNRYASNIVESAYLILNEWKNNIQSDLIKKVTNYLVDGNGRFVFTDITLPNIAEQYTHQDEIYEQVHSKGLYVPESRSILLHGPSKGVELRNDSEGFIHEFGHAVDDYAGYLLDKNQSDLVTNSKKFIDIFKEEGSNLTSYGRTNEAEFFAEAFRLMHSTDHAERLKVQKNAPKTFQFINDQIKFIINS
Chain of Botulinum neurotoxin type A (Clostridium botulinum) (P0DPI0 whole entry, looked up): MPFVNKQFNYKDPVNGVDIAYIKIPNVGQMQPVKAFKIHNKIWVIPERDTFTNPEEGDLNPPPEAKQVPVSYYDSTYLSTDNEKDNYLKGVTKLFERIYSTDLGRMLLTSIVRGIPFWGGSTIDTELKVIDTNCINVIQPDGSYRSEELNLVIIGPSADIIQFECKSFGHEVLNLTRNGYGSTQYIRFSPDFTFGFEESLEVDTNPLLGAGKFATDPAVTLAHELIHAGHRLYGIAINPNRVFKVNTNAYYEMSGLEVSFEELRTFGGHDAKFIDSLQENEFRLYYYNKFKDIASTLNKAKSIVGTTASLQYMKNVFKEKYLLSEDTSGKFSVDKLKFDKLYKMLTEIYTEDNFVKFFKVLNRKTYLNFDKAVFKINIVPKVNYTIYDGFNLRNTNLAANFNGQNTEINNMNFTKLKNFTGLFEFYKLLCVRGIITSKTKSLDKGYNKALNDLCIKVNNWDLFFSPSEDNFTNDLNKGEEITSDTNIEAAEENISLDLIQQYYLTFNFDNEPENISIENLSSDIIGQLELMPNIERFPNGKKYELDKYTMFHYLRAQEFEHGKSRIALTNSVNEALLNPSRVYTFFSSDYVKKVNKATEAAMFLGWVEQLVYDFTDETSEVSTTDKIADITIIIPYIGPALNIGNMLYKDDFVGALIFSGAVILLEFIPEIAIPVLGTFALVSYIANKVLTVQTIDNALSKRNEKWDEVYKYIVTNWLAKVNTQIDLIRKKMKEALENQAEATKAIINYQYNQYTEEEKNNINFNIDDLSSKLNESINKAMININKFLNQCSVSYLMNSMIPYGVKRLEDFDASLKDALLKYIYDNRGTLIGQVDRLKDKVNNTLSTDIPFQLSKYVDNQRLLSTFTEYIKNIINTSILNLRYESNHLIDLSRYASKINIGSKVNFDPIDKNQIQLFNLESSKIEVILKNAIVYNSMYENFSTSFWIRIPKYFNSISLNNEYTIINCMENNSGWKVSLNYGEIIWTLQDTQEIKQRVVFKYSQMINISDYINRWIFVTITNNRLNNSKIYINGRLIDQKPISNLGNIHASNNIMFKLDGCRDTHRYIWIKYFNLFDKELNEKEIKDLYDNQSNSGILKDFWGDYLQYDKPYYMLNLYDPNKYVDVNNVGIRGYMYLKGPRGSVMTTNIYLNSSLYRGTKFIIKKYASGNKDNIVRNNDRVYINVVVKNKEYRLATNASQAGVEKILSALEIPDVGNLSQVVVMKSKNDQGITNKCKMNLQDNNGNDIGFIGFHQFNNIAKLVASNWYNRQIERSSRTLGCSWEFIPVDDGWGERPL
Chain of Beta-adrenergic receptor kinase 1 (Homo sapiens) (P25098 whole entry, looked up): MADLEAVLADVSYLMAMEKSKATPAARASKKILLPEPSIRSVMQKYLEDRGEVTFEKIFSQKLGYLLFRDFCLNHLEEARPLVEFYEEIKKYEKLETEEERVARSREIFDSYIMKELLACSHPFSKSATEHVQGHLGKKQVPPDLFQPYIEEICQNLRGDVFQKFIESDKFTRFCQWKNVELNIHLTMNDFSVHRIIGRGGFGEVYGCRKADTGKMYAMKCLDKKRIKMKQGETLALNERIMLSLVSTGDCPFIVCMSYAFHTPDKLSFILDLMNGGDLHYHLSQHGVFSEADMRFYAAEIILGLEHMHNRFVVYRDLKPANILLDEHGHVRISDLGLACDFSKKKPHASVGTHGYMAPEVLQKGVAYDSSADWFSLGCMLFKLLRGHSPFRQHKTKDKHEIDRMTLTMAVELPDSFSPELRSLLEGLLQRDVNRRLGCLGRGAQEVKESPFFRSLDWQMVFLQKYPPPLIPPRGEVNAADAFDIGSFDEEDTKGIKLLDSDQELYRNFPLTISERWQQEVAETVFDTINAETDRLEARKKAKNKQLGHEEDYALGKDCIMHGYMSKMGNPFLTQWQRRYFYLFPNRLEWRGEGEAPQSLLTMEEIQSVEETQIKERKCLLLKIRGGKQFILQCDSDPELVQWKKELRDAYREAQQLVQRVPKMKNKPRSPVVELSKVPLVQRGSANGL

A word on the inhibition: it is the relative decrease from the control value, in per cent. Turning to `O=C1CC[C@@]2(O)[C@H]3Cc4ccc(O)c5c4[C@@]2(CCN3CC2CC2)[C@H]1O5`, the percent of DMSO control GFP in experiment [1] was 98.3% (inactive). Further, the GFP response vs DMSO was 126% (inactive) in [2] and 84.7% (inactive) in [4]. Besides, in experiment [3], the percent response of DMSO control is 96.6% (inactive). For the same compound, the GFP response, % of DMSO in experiment [5] was 96.1% (inactive). Also, in experiment [6], the double positive events stood at 63.4%. Besides, the vesicle binding response in [6] was 207% (inactive). Further, the inhibition was 1.61% (inactive) in experiment [7], -0.81% (inactive) in experiment [11] and 14% (inactive) in experiment [15]. In addition, the superoxide response (% of plate) in [8] is 95.9% (inactive). Also, in experiment [9], the aptamer binding inhibition was 2% (inactive). For the same compound, the response in experiment [10] is -8.64% (inactive); in experiment [12], 1.19% (inactive). For the same compound, the binding (% of control) in [13] is 107% (inactive). For the same compound, the efflux inhibition (fraction of control) in experiment [14] is -0.02 (inactive). The differentiation response in experiment [16] is -3.28% (inactive).
`O=C(O)CCCc1ccc(N(CCCl)CCCl)cc1`: the percent of DMSO control GFP in experiment [1] is 101% (inactive). The results for the GFP response vs DMSO in experiment [2] and in experiment [4] were 103% (inactive) and 97.4% (inactive), respectively. In addition, the percent response of DMSO control in experiment [3] is 98.8% (inactive). Also, in [5], the GFP response, % of DMSO is 97.6% (inactive). Moreover, the double positive events in experiment [6] worked out at 63.4%. Besides, in [6], the vesicle binding response was 148% (inactive). Besides, the inhibition in experiment [7] is 23.1% (inactive); in experiment [11] it was 1.29% (inactive); in experiment [17], -4% (inactive); in experiment [18], -2.1% (inactive); in experiment [19], -3.4% (inactive); in experiment [15] it was 8% (inactive). Moreover, the superoxide response (% of plate) in experiment [8] was 93.9% (inactive). Also, in [9], the aptamer binding inhibition is 4% (inactive). The response in experiment [12] was -5.67% (inactive). Also, the binding (% of control) in experiment [13] was 105% (inactive). Further, the efflux inhibition (fraction of control) in experiment [14] was 0.48 (active). The differentiation response in experiment [16] was 17.6% (inactive).
With `NCCc1c[nH]c2ccc(F)cc12`, the percent of DMSO control GFP in experiment [1] is 98.2% (inactive). For the same compound, the results for the GFP response vs DMSO in experiment [2] and in experiment [4] were 103% (inactive) and 106% (inactive), respectively. Further, the percent response of DMSO control in [3] was 107% (inactive). For the same compound, in experiment [5], the GFP response, % of DMSO is 100% (inactive). Further, in experiment [6], the double positive events turned out to be 59.2%. In addition, the vesicle binding response in experiment [6] is 77.4% (inactive). Moreover, the inhibition in [7] is 18.3% (inactive); in experiment [17] it was -3.3% (inactive); in experiment [18], -0.7% (inactive); in experiment [19] it was -4.9% (inactive); in experiment [15], 2% (inactive). Besides, in experiment [8], the superoxide response (% of plate) was 93.9% (inactive). Besides, the aptamer binding inhibition in experiment [9] was -1% (inactive). Also, the response in experiment [10] is 1.11% (inactive); in experiment [12] it was 6.8% (inactive). Also, the binding (% of control) in [13] was 104% (inactive). Further, the efflux inhibition (fraction of control) in experiment [14] was -0.44 (inactive). The differentiation response in [16] was 5.73% (inactive).
With `CC(C)[C@H]1C(=O)N2CCC[C@H]2[C@]2(O)O[C@](NC(=O)[C@@H]3C=C4c5cccc6[nH]cc(c56)C[C@H]4N(C)C3)(C(C)C)C(=O)N12`, in experiment [1], the percent of DMSO control GFP was 99% (inactive). Further, the results for the GFP response vs DMSO in experiment [2] and in experiment [4] were 108% (inactive) and 123% (inactive), respectively. The percent response of DMSO control in experiment [3] is 102% (inactive). Also, in experiment [5], the GFP response, % of DMSO was 118% (inactive). Further, the double positive events in experiment [6] is 59.8%. For the same compound, the vesicle binding response in [6] is 192% (inactive). The superoxide response (% of plate) in experiment [8] is 38.3% (active). Besides, the aptamer binding inhibition in experiment [9] was 8% (inactive). For the same compound, the response in experiment [10] was -24.6% (inactive); in experiment [12], -7.73% (inactive). Moreover, the inhibition in experiment [11] is 3.83% (inactive); in [17], -15.7% (inactive); in experiment [18], -5% (inactive); in [19], -64.2% (inactive); in experiment [15], -96% (inactive). Also, the binding (% of control) in experiment [13] was 105% (inactive). Besides, the efflux inhibition (fraction of control) in experiment [14] was 0.25 (inactive). Besides, the differentiation response in [16] is -2.03% (inactive).
